Screening data as filed in PubChem BioAssay.
IL-1B inflam inh: qHTS for Inhibitors of Inflammasome Signaling: IL-1-beta AlphaLISA Primary Screen. THP-1 LPS/ATP IL-1B secretion, AlphaLISA, 16 h; active compounds read low. activity change, % at 57.5 µM. 360,000 tested, 4.7% active. AID 743279, 2014; in the data active = activity change below about -50%; inconclusive = mostly about -30% to -49%
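Secreted IL-1B measured by AlphaLISA bead assay after 16 h compound exposure of THP-1 cells; compounds (final up to 57.5 uM) added 1 h before LPS (250 ng/mL) and ATP (1.25 mM) stimulation; lower signal means less secretion.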
TDP1 cell noCPT: qHTS for Inhibitors of human tyrosyl-DNA phosphodiesterase 1 (TDP1): qHTS in cells in absence of CPT | DT40 Tdp1-/- hTDP1 cells, no CPT, ATP luminescence, 48 h | Potency, µM (top dose mostly 46.2 µM), inactives show top-dose activity change, negative = growth inhibition, usual class: inhibitors | 420,000 tested, 15% active; also: potency is read from the fitted curve at half-maximal effect; nearly all actives have a fitted effect of over 55% in size
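Seeded 400 DT40-hTDP1 cells/well (vehicle DMSO, no 20 nM CPT); pinned compounds; ≥48 hr at 37 °C; CellTiter-Glo luminescence as viability measure.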
DT40 TDP1 CPT: qHTS for Inhibitors of human tyrosyl-DNA phosphodiesterase 1 (TDP1): qHTS in cells in presence of CPT | AID 686979, 2013 | chicken DT40 Tdp1-/-;hTDP1 cells + 20 nM CPT, ATP luminescence, 48 h | Potency, µM (top dose mostly 46.2 µM), without a hit: top-dose activity change, negative = growth inhibition, most hits filed as inhibitors | 420,000 tested, 12% active; also: potency is read from the fitted curve at half-maximal effect; nearly all actives have a fitted effect of over 55% in size
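Cell growth measured by CellTiter-Glo luminescence after a minimum 48 h, 37 C compound exposure with 20 nM CPT in Tdp1-knockout DT40 cells stably expressing hTDP1, seeded 400/well; qHTS titration format.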
HT1080NT lethal: qHTS for induction of synthetic lethality in tumor cells producing 2HG: qHTS for the HT-1080-NT fibrosarcoma cell line | HT-1080-NT fibrosarcoma viability, CellTiter-Glo ATP luminescence, 48 h | Potency, µM (doses to about 46.1 µM), for inactives: at the top dose activity, negative = less viability, hits mostly cytotoxic | 360,000 tested, 1.6% active;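 also: NT is the 2HG producing partner of a matched IDH1 knockdown line; potency is read from the fitted curve at half-maximal effect; 0% = DMSO-treated cells and -100% = media-only wells without cells; nearly all actives have a fitted effect of over 55% in size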
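Toxicity toward the 2HG-producing NT line was scored as %Activity, normalised to DMSO and no-cell wells, from CellTiter-Glo luminescence after 48 hours' treatment.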
HT1080 IDH1KD tx: qHTS for induction of synthetic lethality in tumor cells producing 2HG: qHTS for the HT-1080-IDH1KD cell line; 360,000 tested, 2% active; HT-1080 IDH1 knockdown viability, ATP luminescence, 48 h; Potency, µM (top dose mostly 46.1 µM), inactives show top-dose activity, negative = toxicity, actives largely listed as cytotoxic;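 also: potency is read from the fitted curve at half-maximal effect; 0% = DMSO wells and -100% = cell-free medium wells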
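Cytotoxicity counter-line: IDH1KD HT-1080, 48 h, CellTiter-Glo. Curves classed by r2, magnitude and activity.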
ELG1 DNA repair: qHTS screen for small molecules that inhibit ELG1-dependent DNA repair in human embryonic kidney (HEK293T) cells expressing luciferase-tagged ELG1; HEK293T ELG1-luciferase reporter, luminescence, 16 h; DNA damage induced by 5-fluorouridine; Potency, µM (titrated, usually from 46.1 µM), for the others: at the highest dose activity change, negative = inhibition, most hits filed as inhibitors; 330,000 tested, 2.3% active; also: potency is read from the fitted curve at half-maximal effect; nearly all actives have a fitted effect of over 55% in size
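Luminescence from the luciferase reporter, measured 30 min after ONE-Glo reagent at room temperature, was the read-out. Beforehand, 2,000 cells per well were exposed for 16 hr at 37 °C to 5-fluorouridine together with compound or vehicle.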
Numbers without * were called inactive; ? = inconclusive; . = no result shown; [ ] = another dose, or the depositor's remark. An excerpt weighted towards active compounds, which were near 19% of everything screened. Unless noted, calls follow the shape of the dose curve; as a rule, active = well fitted curve in the direction sought with a large enough effect; inconclusive = small, poorly fitted or top-dose-only effect, or another doubt; inactive = no such curve, though single readings can be large; an effect the other way counts as inactive or inconclusive. Unless noted, % is scaled to controls: 0 for no effect and ±100 for the full control effect.

SMILES | IL-1B inflam inh | TDP1 cell noCPT | DT40 TDP1 CPT | HT1080NT lethal | HT1080 IDH1KD tx | ELG1 DNA repair
Cc1cccc(CN2CCN(C3CN(Cc4cn(Cc5ccc(F)cc5)nn4)S(=O)(=O)C3)CC2)c1 (centres undefined) | -4.0 | ? | ? | 14.8% | 12.5% | .
CN(C(=O)COC(=O)C1=COCCO1)c1c(N)n(Cc2ccccc2)c(=O)[nH]c1=O | 10.9 | 6.1% | 5.7% | 25.9% | 17.8% | 2.3%
Cc1ccccc1Cn1c(=O)n(C)c(=O)c2sccc21 | 15.6 | -24.5% | -4.3% | 15.6% | -10.3% | ?
CC(C)CC(=O)Nc1c(C(=O)N2CCN(c3ccccc3)CC2)oc2ccccc12 | . | 20.6µM* | 14.6µM* | . | . | .
CCOC(=O)CC(=O)CSc1nc(-c2cccnc2)cc(C)c1C#N | 15.5 | 7.6% | 10.2% | -0.2% | -6.8%[9.24 µM] | -0.5%
CC(=O)c1ccc(N2CCN(C(=O)C3CCN(S(=O)(=O)c4cccc5nonc45)CC3)CC2)cc1 | . | 23.1µM* | ? | . | . | .
O=C(CN(C1CC1)S(=O)(=O)c1ccc(S(=O)(=O)NC2CCCCC2)cc1)Nc1ccccc1 | -12.5 | ? | ? | ? | -36.8% | ?
CCOC(=O)c1sc(N)c(C(=O)Nc2ccccc2OC)c1C | 15.0 | 2.91µM* | 2.91µM* | ? | 7.31µM* | -19.7%
COc1ccc(C2CC(c3ccccc3)=NN2S(=O)(=O)c2ccccc2)c(OC)c1 (centres undefined) | 3.2 | 20.6µM* | ? | 2.5% | 8.3% | 12.9%
CCCCCc1ccnc(CC(=O)c2ccc(OC)cc2)c1 | -19.3 | 8.2µM* | 8.2µM* | -16.5% | -5.2% | .
Cc1ccc(C2(c3ccccc3)NC(=O)N(CC(=O)NC3CCCCC3)C2=O)cc1C (centres undefined) | -19.6 | 18.4µM* | ? | -3.4% | -21.2% | -7.2%
O=C(NC1CCN(S(=O)(=O)c2cccc(F)c2)CC1)c1cccc(F)c1 | -16.0 | 4.9% | -20.8% | 14.6% | 9.6% | -12.5%
CCOc1ccccc1NC(=O)C1CCN(C(=O)C2CC(=O)N(c3ccc(C)cc3)C2)CC1 (centres undefined) | -20.2 | -8.9% | 9.6% | 1.7% | 4.0% | 0.2%
COc1ccccc1NC(=O)Cc1csc(N)n1 | 0.0 | -2.2% | 2.9% | -2.0% | -4.2% | 0.0%
O=C1c2ccccc2C(=O)N1c1ccccn1 | . | 6.9% | 0.9% | . | . | .
C[C@H]1CN([C@@H](C)CO)S(=O)(=O)c2ccc(Br)cc2O[C@H]1CN(C)C(=O)Cc1ccncc1 | -0.8 | 27.8% | 4.0% | 16.8% | 20.7% | .
CCOc1ccc(CCN2C(=S)N([C@@H](Cc3ccccc3)CN3CCC[C@@H]3CN3C(=S)NC[C@@H]3CC(C)C)C[C@@H]2Cc2ccccc2)cc1 | -17.2 | 14.6µM* | ? | -10.1% | 17.4% | .
CC(C)(C)c1nnc2sc(SCC(=O)N3CCCc4ccccc43)nn2c1=O | -29.1 | 23.1µM* | ? | 0.4% | 1.7% | -10.0%
CCOC(=O)c1cnc2c(ccc3ccccc32)c1N | 11.1 | ? | -14.1% | 17.1% | 16.7% | ?
CN(Cc1ccccc1)C(CNS(=O)(=O)c1ccccc1)c1ccccc1 (centres undefined) | -4.0 | ? | ? | -9.3% | -17.8% | .
CCCCN(CCCC)CCn1cnc2c([nH]c3ccc(OC)cc32)c1=O | -3.8 | ? | ? | -0.3% | 10.8% | -11.8%
N#C/C(=N\Nc1ccc(S(=O)(=O)N2CCCCCC2)cc1)C(N)=S | -23.8 | ? | ? | ? | -24.5% | 20.6µM*
COc1ccccc1CN1CCC2(CC1)CCN(C(=O)c1cccc(F)c1)CC2 | . | 1.1% | -3.2% | . | . | .
COc1ccc(NC(=O)CC(=O)Nc2ccc(OC)cc2)cc1 | -8.7 | -13.6% | 3.3% | ? | -12.1% | .
CCN1C(=O)[C@H]2[C@@H](c3ccc(-c4ccc(C(C)=O)cc4)cc3)N[C@@](Cc3ccccc3)(C(=O)OC)[C@H]2C1=O | -19.9 | ? | 13µM* | -11.8% | -4.2% | -17.0%
SMILES | IL-1B inflam inh | TDP1 cell noCPT | DT40 TDP1 CPT | HT1080NT lethal | HT1080 IDH1KD tx | ELG1 DNA repair
O=C(c1ccccn1)N1N=C2/C(=C/c3ccccc3)CCCC2C1c1ccccc1 (centres undefined) | 1.4 | ? | ? | -3.0% | -14.4% | -9.2%
COc1ccc(CN(C)CC(O)COc2ccc(-c3ccccc3)cc2)cc1OC (centres undefined) | -70.7* | ? | 18.4µM* | ? | 20.6µM* | -6.4%
CNc1ccc(C(=O)N2CCN(S(=O)(=O)c3ccc4c(c3)OCCCO4)CC2)cc1[N+](=O)[O-] | 0.0 | -22.3% | ? | 12.2% | -0.1% | ?
CCOC(=O)c1c(C)oc2nc(C)nc(NCc3ccccc3OC)c12 | . | 14.6µM* | 11.6µM* | . | . | .
CN(C)c1ccc(S(=O)(=O)N2CCCCC2)cc1NC(=O)C1=NN(c2ccccc2)C(=O)CC1 | 7.2 | ? | ? | 4.3% | 6.1% | 9.1%
CNC(=O)c1ccc(Nc2nnc(-c3ccc(C)c(S(=O)(=O)NCC4CCCO4)c3)c3ccccc23)cc1 (centres undefined) | ? | 13µM* | 25.9µM* | -21.2% | -12.9% | ?
COc1ccc(-c2ccc(C(=O)Nc3cc(OC)c(OC)c(OC)c3)c3occc23)c(C)c1 | -15.4 | 23.1µM* | 6.51µM* | -28.2% | ? | .
O=C(NCCc1ccc(Cl)cc1)c1cccn1-c1nnc(N2CCCCC2)s1 | . | 23.1µM* | ? | . | . | .
CC(C)(C)NC(=S)N/N=C\c1ccc(-c2ccc([N+](=O)[O-])cc2)o1 | . | 9.2µM* | 9.2µM* | 12.5% | 4.0% | 20.6µM*
CCCc1cc(=O)oc2c(C)c(OC(C)C(=O)NCCN3CCOCC3)ccc12 (centres undefined) | 0.0 | 2.6% | -2.1% | 5.2% | 3.6% | -1.8%
Cc1noc(C)c1COc1ccc(C(=O)Nc2ccccc2)cc1 | 4.8 | -16.5% | -16.9% | -0.3% | -16.5% | -13.4%
Cc1ccc(Nc2cc(C)c3ccc(O)cc3n2)cc1C | -18.3 | 18.4µM* | 18.4µM* | -22.8% | -22.3% | ?
CC(C)c1cc(Cn2c3ccccc3c(=O)n2C(C)Cn2cc(-c3ccc(C(C)(C)C)cc3)nn2)on1 (centres undefined) | -28.9 | 14.6µM* | ? | ? | ? | .
CCOc1cnn(-c2ccccc2)c(=O)c1Cl | ? | 16.4µM* | ? | ? | 16.4µM* | ?
